# In PubChem BioAssay AID1671202 (University of Kansas High Throughput Screening Laboratory, 2021):
# Hit rate of the full screen: of about 190,000 compounds, about 6,900 (3.6%) were called active. What follows is part of a selection rich in actives, with near analogues and random picks from the rest. Unmarked numbers belong to inactive results. Rule as the data show it: active = inhibition above about 50%; inactive = the rest.
# Target: Huntingtin (Homo sapiens) (UniProt P42858)
# Test: mutant huntingtin-calmodulin interaction inhibitors – biochemical, AlphaScreen, primary screen (AID 1671202);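 also: 0% = both proteins with DMSO and 100% = one protein alone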
# Settings: AlphaScreen His-mHTT/GST-CaM binding, luminescence; at 15 µM, active compounds read high
# Sequence of Huntingtin (Homo sapiens) (P42858 whole entry, looked up, stated change not applied): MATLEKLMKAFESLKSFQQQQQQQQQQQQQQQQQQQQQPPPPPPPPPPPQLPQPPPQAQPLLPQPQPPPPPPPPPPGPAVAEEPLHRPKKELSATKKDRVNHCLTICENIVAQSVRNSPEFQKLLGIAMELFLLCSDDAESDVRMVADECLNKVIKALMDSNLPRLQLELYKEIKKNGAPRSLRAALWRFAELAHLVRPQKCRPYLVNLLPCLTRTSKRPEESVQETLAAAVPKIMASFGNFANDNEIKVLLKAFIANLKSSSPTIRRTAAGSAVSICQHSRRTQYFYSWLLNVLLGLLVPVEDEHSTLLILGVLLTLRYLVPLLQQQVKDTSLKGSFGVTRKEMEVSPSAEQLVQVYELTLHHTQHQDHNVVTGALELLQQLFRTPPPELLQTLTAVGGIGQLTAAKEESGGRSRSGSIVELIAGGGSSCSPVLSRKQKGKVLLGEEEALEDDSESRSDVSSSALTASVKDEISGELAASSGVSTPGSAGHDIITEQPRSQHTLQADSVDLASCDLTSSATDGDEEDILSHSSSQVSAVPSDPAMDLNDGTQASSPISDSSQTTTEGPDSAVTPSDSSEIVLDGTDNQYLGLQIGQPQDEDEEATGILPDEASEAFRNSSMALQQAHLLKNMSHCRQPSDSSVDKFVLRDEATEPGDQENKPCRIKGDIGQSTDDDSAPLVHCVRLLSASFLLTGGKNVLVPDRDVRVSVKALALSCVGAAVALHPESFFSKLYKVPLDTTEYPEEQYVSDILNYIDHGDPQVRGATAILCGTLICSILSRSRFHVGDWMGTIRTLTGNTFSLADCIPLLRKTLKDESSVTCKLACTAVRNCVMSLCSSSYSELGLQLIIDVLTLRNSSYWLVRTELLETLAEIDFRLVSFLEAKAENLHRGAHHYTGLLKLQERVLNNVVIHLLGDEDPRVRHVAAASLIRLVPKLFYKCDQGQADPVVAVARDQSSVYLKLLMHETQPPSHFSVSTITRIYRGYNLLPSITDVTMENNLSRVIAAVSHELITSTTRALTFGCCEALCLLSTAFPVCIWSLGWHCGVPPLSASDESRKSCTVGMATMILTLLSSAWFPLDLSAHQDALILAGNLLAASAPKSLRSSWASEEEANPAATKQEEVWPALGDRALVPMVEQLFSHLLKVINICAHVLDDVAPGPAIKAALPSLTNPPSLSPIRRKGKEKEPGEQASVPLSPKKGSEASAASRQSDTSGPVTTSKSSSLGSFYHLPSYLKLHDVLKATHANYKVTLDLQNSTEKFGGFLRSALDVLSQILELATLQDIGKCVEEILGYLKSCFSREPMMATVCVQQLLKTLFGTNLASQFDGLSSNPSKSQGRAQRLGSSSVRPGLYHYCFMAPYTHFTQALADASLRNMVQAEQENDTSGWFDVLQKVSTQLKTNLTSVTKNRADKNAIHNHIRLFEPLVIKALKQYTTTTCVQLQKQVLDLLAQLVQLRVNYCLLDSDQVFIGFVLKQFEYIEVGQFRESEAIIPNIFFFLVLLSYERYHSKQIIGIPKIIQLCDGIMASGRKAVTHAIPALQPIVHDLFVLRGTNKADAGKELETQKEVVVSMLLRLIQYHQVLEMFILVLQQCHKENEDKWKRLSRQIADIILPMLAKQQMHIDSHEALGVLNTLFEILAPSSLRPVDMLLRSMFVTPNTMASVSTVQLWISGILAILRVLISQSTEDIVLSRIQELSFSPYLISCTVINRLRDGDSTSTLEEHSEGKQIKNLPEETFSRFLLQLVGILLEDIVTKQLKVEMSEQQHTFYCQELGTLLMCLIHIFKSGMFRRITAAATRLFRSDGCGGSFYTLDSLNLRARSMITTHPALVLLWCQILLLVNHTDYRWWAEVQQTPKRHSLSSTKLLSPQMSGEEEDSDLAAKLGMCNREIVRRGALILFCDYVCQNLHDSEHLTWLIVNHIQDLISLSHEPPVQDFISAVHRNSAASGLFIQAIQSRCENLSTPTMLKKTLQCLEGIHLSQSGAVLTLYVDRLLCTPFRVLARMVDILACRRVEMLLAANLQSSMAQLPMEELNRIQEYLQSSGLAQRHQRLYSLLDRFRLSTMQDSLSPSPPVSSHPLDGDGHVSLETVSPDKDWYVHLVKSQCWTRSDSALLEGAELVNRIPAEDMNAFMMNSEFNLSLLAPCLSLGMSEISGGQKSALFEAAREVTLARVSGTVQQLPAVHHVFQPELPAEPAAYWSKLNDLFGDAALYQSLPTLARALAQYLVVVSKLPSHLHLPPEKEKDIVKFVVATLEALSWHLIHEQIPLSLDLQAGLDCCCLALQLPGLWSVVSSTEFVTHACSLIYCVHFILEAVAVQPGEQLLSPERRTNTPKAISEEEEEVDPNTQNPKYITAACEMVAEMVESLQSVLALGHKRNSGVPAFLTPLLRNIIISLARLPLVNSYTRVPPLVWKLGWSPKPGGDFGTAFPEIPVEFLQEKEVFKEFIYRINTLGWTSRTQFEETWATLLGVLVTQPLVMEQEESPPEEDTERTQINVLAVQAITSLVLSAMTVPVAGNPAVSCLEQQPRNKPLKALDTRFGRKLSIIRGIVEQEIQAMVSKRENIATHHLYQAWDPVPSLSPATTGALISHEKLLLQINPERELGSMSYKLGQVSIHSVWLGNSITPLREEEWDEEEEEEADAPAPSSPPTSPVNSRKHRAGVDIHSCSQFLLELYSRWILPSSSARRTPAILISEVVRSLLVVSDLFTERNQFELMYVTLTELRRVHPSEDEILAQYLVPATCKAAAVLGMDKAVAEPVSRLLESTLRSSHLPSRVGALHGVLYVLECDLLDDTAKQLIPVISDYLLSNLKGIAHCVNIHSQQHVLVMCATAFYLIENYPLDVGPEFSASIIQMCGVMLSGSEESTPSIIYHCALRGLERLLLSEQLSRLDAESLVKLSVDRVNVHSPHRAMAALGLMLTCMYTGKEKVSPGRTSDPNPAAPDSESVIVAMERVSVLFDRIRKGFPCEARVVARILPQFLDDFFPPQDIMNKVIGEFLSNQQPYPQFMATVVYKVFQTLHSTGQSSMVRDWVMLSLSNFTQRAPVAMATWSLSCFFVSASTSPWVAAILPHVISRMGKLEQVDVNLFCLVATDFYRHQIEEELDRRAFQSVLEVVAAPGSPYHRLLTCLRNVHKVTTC
row,SMILES,inhibition
1,CC(=O)NCCN1C(=O)C(=O)C(=C(O)c2ccc(Cl)cc2)C1c1ccc(Br)cc1 (configuration not stated),-0.6%
2,O=C(NCc1ccc(Cl)cc1)C1CCN(c2nccn3nc(-c4ccccc4)cc23)CC1,52% (active)
3,CC(C)c1ccc(N2CC(C(=O)N(C)Cc3ccccc3)CC2=O)cc1 (configuration not stated),56.5% (active)
4,O=S1(=O)CC(N2CCC(Cc3ccccc3)CC2)CN1Cc1ccccc1 (configuration not stated),19.9%
5,COc1ccc(C2=NN(C(=O)CCC(=O)O)C(c3ccc(F)cc3)C2)cc1OC (configuration not stated),-2.9%
6,Cc1ccc(C(=O)N2CCc3sc(C(=O)NCc4ccco4)cc3C2)cc1,13.6%
7,CCOc1ccc(CN2C(=O)CCC2(C)C(=O)NC2CCCC2)cc1OC (configuration not stated),16%
8,Clc1ncnc2sc3c(c12)CCCCC3,-7.58%
9,O=C(Cc1ccccc1)Nc1ccc(F)c(Cl)c1,-11.1%
10,CCOc1cc(/C=C2\C(=O)NN(c3cccc(Cl)c3)C2=O)ccc1O,8%
11,COc1ccc(-c2c(-c3ccc(OC)cc3O)nc(C)nc2C(F)(F)F)cc1,-2.9%
12,Cc1ccc(C(=O)N2CCN(c3ccccc3)CC2)cc1,0.5%
13,CCN1CCN(CC(O)COc2ccc(C34CC5CC(CC(C5)C3)C4)cc2)CC1 (configuration not stated),50.3% (active)
14,Cc1nc(C2CCN(C(=O)c3cccc(F)c3)CC2)sc1C(=O)NCc1cccnc1,9.99%
15,O=c1[nH]c(C=C2C=Nc3ccc(Br)cc32)c(O)n1Cc1ccc(Br)cc1,93% (active)
16,CCC(C(=O)NCC(C)(O)CCSC)c1ccccc1 (configuration not stated),-4.2%

row,SMILES,inhibition
1,CS(=O)(=O)N1CCc2cc(NC(=O)Nc3ccccc3)ccc21,12.4%
2,COc1ccc(C(=O)C=Cc2ccc(C)cc2)c(OC(=O)c2ccco2)c1,17%
3,CN(CC(=O)N1N=C(c2cccs2)CC1c1ccccc1F)C(=O)C1CCCC1 (configuration not stated),23%
4,COc1ccccc1-c1nc(C2CCN(C(=O)c3cc4cc(Cl)ccc4[nH]3)CC2)no1,80.8% (active)
5,COc1ccc(CNC(=O)CN(c2ccc(I)cc2)S(C)(=O)=O)cc1,-4.2%
6,CC(C)CNC(=O)C(=O)NCC(c1ccco1)S(=O)(=O)c1cccs1 (configuration not stated),-9.6%
7,CN(C)c1ccc(CN2CCc3nc(N4CCN(c5ccccc5F)CC4)ncc3C2)cc1,39.9%
8,CCN1C(=Cc2cc[n+](-c3ccccc3)cc2)C=Cc2ccccc21,65% (active)
9,Cc1cccc(OCC(O)CNC2CCCC2)c1 (configuration not stated),-1.4%
10,COc1ccc(CN(CC(=O)NCCc2ccccc2)S(=O)(=O)c2cccnc2)cc1,-5.6%
11,O=C(CSc1cccc2cccnc12)Nc1ccc(Br)cc1,3.8%
12,O=C(c1cnccn1)N1CCCC2(C1)Nc1ccccc1NC2=NCc1ccccc1 (configuration not stated),25.6%
13,O=C1C2C(C(=O)N1c1cc([N+](=O)[O-])ccc1Cl)C1C=CC2C12CC2 (configuration not stated),4%
14,COc1cc(OC)c(OC)cc1CN1CCN(c2ccccc2F)CC1,6.5%
15,Cc1cc(C)cc(C(=O)N2CCC(COc3ccccc3C(=O)NC3CC3)CC2)c1,9.35%
16,O=C(Cc1cccs1)Nc1nnc(C2CC(=O)N(c3ccc(Cl)cc3)C2)o1 (configuration not stated),95.7% (active)
